Gal4-VP16 FLuc – Gal4-VP16 reporter inhibition counter-screen; Drosophila S2 Gal4-VP16 UAS-luciferase, luminescence, 20 h; Potency, µM (titrated, usually from 53.6 µM), without a hit: top-dose activity, negative = inhibition, usual class: inhibitors; 3.5% of 310,000 active;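 also: Gal4-VP16 expression switched on by copper sulfate through the metallothionein promoter; nearly all actives have a fitted effect of over 50% in size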
ALOX12 inh – blocks human arachidonate 12S-lipoxygenase; purified 12hLO, xylenol orange hydroperoxide absorbance; Potency, µM (titrated, usually from 108 µM), inactives show top-dose activity change, negative = inhibition, hits mostly inhibitors; 1.1% of 580,000 active
Target sequence (P18054 whole entry, looked up): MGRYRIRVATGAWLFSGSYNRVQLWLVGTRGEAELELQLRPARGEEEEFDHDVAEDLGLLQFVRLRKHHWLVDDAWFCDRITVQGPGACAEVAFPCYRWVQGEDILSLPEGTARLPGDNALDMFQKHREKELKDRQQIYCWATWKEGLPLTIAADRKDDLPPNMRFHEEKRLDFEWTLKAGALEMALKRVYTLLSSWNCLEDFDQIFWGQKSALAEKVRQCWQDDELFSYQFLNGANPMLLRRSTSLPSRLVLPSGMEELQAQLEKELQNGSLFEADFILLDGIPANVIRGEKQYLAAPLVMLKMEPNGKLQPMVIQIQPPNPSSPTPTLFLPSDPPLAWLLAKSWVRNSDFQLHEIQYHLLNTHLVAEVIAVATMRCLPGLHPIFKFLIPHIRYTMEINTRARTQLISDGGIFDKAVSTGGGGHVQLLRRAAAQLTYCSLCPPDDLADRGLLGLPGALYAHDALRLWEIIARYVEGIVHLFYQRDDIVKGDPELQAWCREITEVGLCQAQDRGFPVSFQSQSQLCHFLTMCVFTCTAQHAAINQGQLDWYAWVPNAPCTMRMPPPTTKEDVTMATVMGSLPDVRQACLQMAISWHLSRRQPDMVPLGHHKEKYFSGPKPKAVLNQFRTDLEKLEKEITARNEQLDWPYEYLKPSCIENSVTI
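Purified human 12hLO (150 nM final) in 25 mM Hepes, 0.01% Triton X-100, pH 7.0 was preincubated 15 min at room temperature with compound. Then 40 uM arachidonic acid was added, 30 min. Hydroperoxide was read by Fe-XO absorbance ratio 573/405 nm.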
RORgamma inh – ROR gamma (mouse) transcription inhibition. P51450. Drosophila S2 Gal4-RORgamma UAS-luciferase reporter, 20 h. Potency, µM (series often up to 53.6 µM), inactives show at the highest dose activity change, negative = inhibition, usual class: inhibitors. 5.4% of 310,000 active. AID 2551; also: nearly all actives have a fitted effect of over 60% in size
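Drosophila S2 cells stably expressing Gal4-DBD/mouse RORγ fusion under metallothionein promoter plus UAS-luciferase; compound 1 h, then 700 uM CuSO4 induction for 20 h at ambient temperature; inhibition read as reduced luminescence.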
ELG1 repair inh – ELG1-dependent DNA repair inhibition; HEK293T ELG1-luciferase reporter, luminescence, 16 h; DNA damage induced by 5-fluorouridine; Potency, µM (highest dose often 46.1 µM), for the others: top-dose activity change, negative = inhibition, most hits filed as inhibitors; 2.3% of 330,000 active; AID 504467; also: nearly all actives have a fitted effect of over 55% in size
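5-Fluorouridine DNA damage + compound/DMSO, 2,000 cells/well, 16 h, 37 °C/5% CO2. ONE-Glo, 30 min RT, luminescence. Readout = decrease in reporter signal.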
DT40 TDP1 no CPT – qHTS for Inhibitors of human tyrosyl-DNA phosphodiesterase 1 (TDP1): qHTS in cells in absence of CPT. Potency, µM (titrated, usually from 46.2 µM), for the others: at the highest dose activity change, negative = growth inhibition, actives largely listed as inhibitors. DT40 Tdp1-/- hTDP1 cells, no CPT, ATP luminescence, 48 h. AID 686978, 2013. 15% of 420,000 active; also: nearly all actives have a fitted effect of over 55% in size
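Growth kinetics read by CellTiter-Glo luminescence after ≥48 hr at 37 °C. Cells: DT40 Tdp1-/- stably carrying human TDP1, 400 per well, compound exposure in the absence of CPT (DMSO vehicle).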
TDP1 cell CPT – growth inhibition of DT40 Tdp1-/-;hTDP1 cells with camptothecin (screen for TDP1 inhibitors). chicken DT40 Tdp1-/-;hTDP1 cells + 20 nM CPT, ATP luminescence, 48 h. Potency, µM (titrated, usually from 46.2 µM), inactives show at the top dose activity change, negative = growth inhibition, actives largely listed as inhibitors. 12% of 420,000 active. AID 686979; also: nearly all actives have a fitted effect of over 55% in size
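Cell growth measured by CellTiter-Glo luminescence after a minimum 48 h, 37 C compound exposure with 20 nM CPT in Tdp1-knockout DT40 cells stably expressing hTDP1, seeded 400/well; qHTS titration format.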
* = called active by the depositor; ? = inconclusive; · = no result given; ! = not active in a repeat; [ ] = remark or other dose. Most compounds without a hit are left out; they make up all but 15% or so of the library. Calls follow the shape of the dose curve; as a rule, active = well fitted curve in the direction sought with a large enough effect; inconclusive = small, poorly fitted or top-dose-only effect, or another doubt; inactive = no such curve, though single readings can be large; an effect the other way counts as inactive or inconclusive. % is scaled to controls: 0 for no effect and ±100 for the full control effect; potency is read from the fitted curve at half-maximal effect.

SMILES	Gal4-VP16 FLuc	ALOX12 inh	RORgamma inh	ELG1 repair inh	DT40 TDP1 no CPT	TDP1 cell CPT
O=C(CCNc1ccccc1)c1cccc([N+](=O)[O-])c1	?	-10%	?	?	16µM*	18µM*
Cc1ccc2nc(CN(C)Cc3cc(=O)c4cc(C(N)=O)ccc4[nH]3)[nH]c2c1	·	124%	·	·	·	·
COc1ccccc1C1=NOC(C(=O)Nc2cc(C)nn2-c2ccccc2)C1 (centres undefined)	·	6%	·	·	·	·
Cc1nc(NC2CC2)sc1C(=O)NCCc1ccccc1	·	20%	·	·	·	·
Cc1ccc(SC2=C[C@@]3(O)CC[C@@H](O)[C@@](Sc4ccc(C)cc4)(C2=O)[C@H]3O)cc1	·	?	·	·	?	23µM*
CCOc1ccc(C(=O)N2CC(C(=O)NCCc3ccncc3)C3(CCOCC3)C2)cc1 (centres undefined)	·	41%	·	·	·	·
COc1ccccc1NS(=O)(=O)c1ccc2oc(SCC(C)=O)nc2c1	?	12%	?	-20%	?	-6%
O=S(=O)(Nc1cccc2cccnc12)c1ccccc1F	·	26%	·	·	·	·
Cc1cc(Cl)ccc1NC(=S)NC1CCCC1	14µM*	?	2.2µM*	1%	21µM*	?
COC(=O)/C=C1/S/C(=N/N=C/c2ccco2)NC1=O	?	0%	14µM*	-4%	-4%	3%
O=C(CC(c1ccccc1)c1ccccc1Cl)NCc1cc2n(n1)CCNC2 (centres undefined)	·	17%	·	·	·	·
CCNC(=S)NNC(=O)c1cc(-c2cccc(OCC)c2)nc2ccccc12	?	-14%	13µM*	?	10µM*	15µM*
C/C=C1\NC(=O)[C@H](CC(N)=O)N(C)C(=O)C([C@@H](C)O)NC(=O)C(CCCc2ccc(OC)cc2)NC(=O)[C@H](C(C)C)NC(=O)/C(=C\C)NC(=O)[C@H](O)[C@@H](C[C@@H](O)CCCCCCC)NC(=O)[C@H](C)NC(=O)CN(C)C(=O)[C@H](CCC(N)=O)NC1=O (some centres undefined)	·	8%	·	·	8.2µM*	7.3µM*
O=C(OC[C@H]1O[C@@H](OC(=O)c2cc(O)c(O)c(OC(=O)c3cc(O)c(O)c(O)c3)c2)[C@H](OC(=O)c2cc(O)c(O)c(OC(=O)c3cc(O)c(O)c(O)c3)c2)[C@@H](OC(=O)c2cc(O)c(O)c(OC(=O)c3cc(O)c(O)c(O)c3)c2)[C@@H]1OC(=O)c1cc(O)c(O)c(OC(=O)c2cc(O)c(O)c(O)c2)c1)c1cc(O)c(O)c(OC(=O)c2cc(O)c(O)c(O)c2)c1	·	·	·	?	4.6µM*	4.2µM*
Cc1ccc(NC(=O)c2ccc(COc3ccc4c(c3)CCC4)cc2)c(C)c1	8.9µM*	-6%	2.2µM*	?	?	?
CC(=O)N(CCC1(Cc2ccccc2)CCOC(C)(C)C1)Cc1ccccc1 (centres undefined)	·	-9%	·	·	·	·
CN(C)/C=C1/Oc2c(ccc3ccccc23)C1=O	-21%	0%	-4%	-9%	?	11%
Cc1ccc(-c2c(C(=O)Nc3ccccc3F)oc(=O)c3ccccc23)cc1	·	8%	·	·	?	?
COc1ccc(-c2nc3cc(C(C)C)ccc3o2)cc1NC(=O)COc1ccc(C)cc1C	·	6%	·	·	?	6.5µM*
COc1ccc(-c2nnn(CCC(=O)O)n2)cc1	-57%	13%	2.2µM*	2%	-6%	-16%
Brc1ccc(OCc2ccccc2)c(CNCc2ccncc2)c1	?	?	?	?	?	16µM*
Cc1ccc(-n2nc(N3CCN(S(=O)(=O)c4cccc5nsnc45)CC3)ccc2=O)cc1	·	-30%	·	·	·	·
Cc1cccc(NC(=S)N(c2ccccc2)C(C)C)c1C	25µM*	14%	14µM*	12%	?	?
CC(=O)c1cc(C#N)c(SCC(=O)OC(C)(C)C)nc1C	-11%	-30%	17%	12%	?	21µM*
COc1ccc(NC(=O)Nc2cccc([N+](=O)[O-])c2)cc1Cl	?	-6%	44%	?	9.2µM*	18µM*
SMILES	Gal4-VP16 FLuc	ALOX12 inh	RORgamma inh	ELG1 repair inh	DT40 TDP1 no CPT	TDP1 cell CPT
CCOc1cc(/C=N/O)ccc1OCc1ccc([N+](=O)[O-])cc1	0%	18%	2%	-21%	-29%	?
O=c1oc2cc(O)ccc2cc1-c1nc(-c2ccc(Cl)cc2)cs1	·	8%	·	·	·	·
Cc1ccc(C(=O)Nc2ccnc(-c3cccnc3)n2)cc1	4%	14%	7%	?	?	?
CCc1nnc(NC(=O)c2nc(S(=O)(=O)Cc3cccc(C)c3)ncc2Cl)s1	7.9µM*	2%	13µM*	?	5.2µM*!	5.8µM*
O=C1C2C(C(=O)N1/N=C/c1cc(Br)cc([N+](=O)[O-])c1O)C1C=CC2C12CC2 (centres undefined)	-5%	9%	-24%	-6%	16µM*	?
CC(=O)Nc1ccc(C(=O)NNC(=O)c2csc(N3CCOCC3)n2)cc1	·	4%	·	·	7.3µM*	?
O=C(NNC(=O)c1cccc2ccccc12)c1ccc(-c2ccccc2)cc1	-20%	11%	-30%	0%	?	?
CS(=O)(=O)N1CCCN(Cc2ccccc2C#N)CCNC(=O)CC1c1ccccc1 (centres undefined)	·	41%	·	·	·	·
Cc1ccc(S(=O)(=O)N(C)CC(=O)Nc2ncc(Cc3ccc(F)cc3)s2)cc1C	·	0%	·	·	·	·
COC(=O)[C@@]12CCCCN1[C@H](c1ccc(-c3ccc4c(c3)OCO4)c(OC)c1)[C@@H]1C(=O)N(C)C(=O)[C@@H]12	·	-29%	·	-15%	?	?
c1ccc(OCc2nn3c(Cn4nnc5ccccc54)nnc3s2)cc1	11%	?	24%	4%	21µM*	16µM*
NC(=O)C1CCN(C2=C(NS(=O)(=O)c3ccccc3)C(=O)c3ccccc3C2=O)CC1	-7%	-21%	?	?	?	-24%
COc1ccc(NC(=O)COc2ccc3c(C)c(C)c(=O)oc3c2)cc1	·	-4%	·	·	·	·
CCCn1c(C)cnc1CC1CCN(C(=O)c2ccccn2)C1 (centres undefined)	·	-15%	·	·	·	·
COC(=O)CC1c2ccccc2S(=O)(=O)N1Cc1ccccc1 (centres undefined)	-1%	14%	23%	-1%	11%	4%
CCN(CCCCN1C(=O)c2ccccc2C1=O)c1ccc2c(c1)C(=O)N(C)C2=O	2%	-18%	13%	16µM*	18µM*	?
Cc1csc(N(C(=O)c2ccccc2F)c2ccccc2)n1	8%	-4%	6%	-18%	10µM*	23µM*
CC(=O)c1ccc(N2CCN(C(=O)C3CCN(S(=O)(=O)c4cccc5nonc45)CC3)CC2)cc1	·	-23%	·	·	23µM*	?
CC(=O)OCc1c(-c2ccccc2)c2cc([N+](=O)[O-])ccc2n1C	-1%	0%	-11%	?	1.8µM*	3.7µM*
O=[N+]([O-])c1ccc2c(c1)S(=O)(=O)C=C2	?	?	0.63µM*	·	·	·
